Our source for the Potency and activity change, negative = growth inhibition values is PubChem BioAssay AID686979 (National Center for Advancing Translational Sciences (NCATS), 2013).

The campaign covered roughly 420,000 compounds. About 50,000 (12%) were called active. A call without a number means that no potency is given here. Inconclusive results (about 26%) are left out. This excerpt belongs to a sample that is enriched for actives. Unmarked numbers belong to inactive results. Calls follow the shape of the dose curve; as a rule, active = well fitted inhibition curve with a large enough effect; inconclusive = small, poorly fitted or top-dose-only effect; inactive = flat fitted curve, though single readings scatter.
Potency is read from the fitted curve at half-maximal effect.

This test can be described thus: qHTS for Inhibitors of human tyrosyl-DNA phosphodiesterase 1 (TDP1): qHTS in cells in presence of CPT. Also: nearly all actives have a fitted effect of over 55% in size. Particulars: chicken DT40 Tdp1-/-;hTDP1 cells + 20 nM CPT, ATP luminescence, 48 h; series mostly up to 46.2 µM. In a few lines:
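Cell growth measured by CellTiter-Glo luminescence after a minimum 48 h, 37 C compound exposure with 20 nM CPT in Tdp1-knockout DT40 cells stably expressing hTDP1, seeded 400/well; qHTS titration format.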
On the technique in general: qHTS replaces the single test concentration by a dilution series.
On to `CCOC(=O)C1=C(C)c2ccccc2OC1C(=O)OCC` (stereo not drawn), for which the Potency result is “inactive”. On to `Cc1ccc(Cn2c(C)c(C(=O)NCc3ccccc3C(F)(F)F)sc2=O)cc1`, for which the Potency entry is “inactive”.

As to `COc1ccc([N+](=O)[O-])cc1NC(=O)COC(=O)/C=C/c1ccco1`, the Potency entry is “inactive”. Still for that read-out and setting: then `Cc1ccccc1NC(=O)CCOc1ccccc1`, with “inactive”; and `O=C(C1CC1)N1N=C(c2ccc(Br)cc2)CC1(O)C(F)(F)F` (stereo not drawn), with “inactive”; and `CC(=O)NC(Cc1c[nH]c2ccccc12)C(=O)O` (stereo not drawn), with “inactive”. As to `O=C(C[C@@H]1C/C=C\CCC(=O)OC[C@@H]2CCCN2C1=O)NCCO`, the Potency entry is “inactive”.

As for `Cc1ccc(NC(=O)CN(C)Cc2ccc(F)cc2)c([N+](=O)[O-])c1`, the Potency result is “inactive”. Still for that read-out and setting: then `Nc1ccc(/C=C/c2ccnc3ccccc23)c([N+](=O)[O-])c1`, with 11.2 µM (active). The same measure, in the same setting: under `O=C(OCC(=O)c1cccs1)c1ccc([N+](=O)[O-])o1` stands “inactive”; under `Cc1nn(-c2ccccc2)c2c1C(c1cccc([N+](=O)[O-])c1)N(c1ccccc1)C(=O)N2` (stereo not drawn), “inactive”; under `CCOc1ccccc1CNC(=O)C1CCCN(S(=O)(=O)c2ccc3c(ccn3C)c2)C1` (stereo not drawn), 14.6 µM (active). The same measure, in the same setting: then `Cc1ccc(-c2ccc(C3=CC(=O)CC(C)(C)C3=O)cc2)cc1`, with 0.184 µM (active); and `CCOc1ccc(-n2nc3ccc(NC(=O)c4ccc(OC)c(Cl)c4)cc3n2)cc1`, with “inactive”; and `CCN(C(=O)Nc1cccc2ccccc12)c1ccccc1`, with 23.1 µM (active).

On to `CC1(c2cccc(N)c2)OCCO1`, for which the Potency entry is “inactive”. Regarding `CCOC(=O)c1ccc(NC(=O)c2c(NCc3cccs3)sc3c2CCCC3)cc1`, the Potency is 16.4 µM (active). With `CCn1c2ccccc2c2nnc(SCC(=O)O)nc21`, the Potency result was “inactive”. On the same count and under the same terms, under `O=C(CCS(=O)(=O)c1ccccc1)N(Cc1cccnc1)c1nc2c(F)cccc2s1` stands 3.66 µM (active). On the same count and under the same terms, under `CN(C)/C=C/C(=O)c1ccccc1F` stands “inactive”. Turning to `Cc1ccc(S(=O)(=O)N(Cc2ccc(Cl)cc2)c2ccccc2C(=O)NCc2cccnc2)cc1`, the Potency is 18.4 µM (active).

In the case of `CCCN(CC(=O)Nc1ccc(OC)c(OC)c1)CC(=O)Nc1ccc(F)c(F)c1F`, the Potency result is “inactive”. For `COc1ccc(NC(=O)CCNC(=O)Cn2ccc3ccccc3c2=O)c(OC)c1`, the Potency entry is “inactive”. Still for that read-out and setting: under `COc1cccc(NC(=O)CCNS(=O)(=O)c2ccc3c(c2)oc(=O)n3C)c1` stands “inactive”; under `CCC(C)NC(=O)Cn1c(=O)n(-c2ccc(Cl)cc2)c(=O)c2c3c(sc21)CCCC3` (stereo not drawn), “inactive”. As to `COc1cccc(CNC(=O)CN(C)S(=O)(=O)c2ccc3c(c2)c(=O)n(C)c(=O)n3C)c1`, the Potency entry is “inactive”. On to `O=C1OC(Cc2ccccc2)C(c2ccccc2)C1=O` (stereo not drawn), for which the Potency entry is “inactive”.

With `COc1ccc(NC(=O)C/C(C)=N/NC(=O)c2cnccn2)cc1Cl`, the Potency entry is “inactive”.

With `Cc1ccccc1OCC(=O)NCC(=O)OCC(=O)c1ccc2ccccc2c1`, the Potency result was “inactive”. For the compound `C=CCC[C@@H](CCCCC)OC(=O)/C=C/[C@@H](O)[C@H](O)C[C@H](O)CC=C`, the Potency was 23.1 µM (active).

For `Fc1ccc(COc2ccc(-c3nnco3)cc2)cc1`, the Potency entry is “inactive”. Take `COc1ccccc1CC(=O)NCCc1c[nH]c2ccccc12`: the Potency result was “inactive”. Same read-out and setting: under `O=c1cc(Cl)c2ccccc2n1-c1ccccc1` stands “inactive”; under `O=S1(=O)CC(N2CCSCC2)CN1Cc1cn(Cc2cccc(Cl)c2)nn1` (stereo not drawn), “inactive”. As to `COc1ccccc1-n1c(-c2cc(-c3ccco3)[nH]n2)n[nH]c1=S`, the Potency entry was “inactive”. Same read-out and setting: then `Cc1ccc(S(=O)(=O)c2cn(Cc3ccccc3)c3cc(N4CCCC4)c(F)cc3c2=O)c(C)c1`, with 20.6 µM (active); and `CCOC(=O)c1nn(-c2ccccc2F)c2nc(Nc3ccccc3)cc(=O)n12`, with “inactive”.

For the compound `CC(=O)NN1C(=O)c2ccccc2NC1c1ccccc1` (stereo not drawn), the Potency entry was “inactive”. For `COc1cccc2c1CCC(NC(C)=O)C2=O` (stereo not drawn), the Potency result was “inactive”.

For the compound `Cc1c(-c2ccccc2)nc(N)c(C#N)c1-c1cccs1`, the Potency result is “inactive”.

For the compound `C/C(=N\NS(=O)(=O)c1cccc([N+](=O)[O-])c1)c1cc2ccccc2o1`, the Potency entry was “inactive”. On the same count and under the same terms, under `CCC(C)(C)n1nnnc1C(c1ccccc1OC)N1CCSCC1` (stereo not drawn) stands “inactive”; under `Oc1ccc2c(c1)OCC1c3cc4c(cc3OC21)OCO4` (stereo not drawn), “inactive”.

In the case of `CC(C)C1=CC2=CC[C@H]3[C@](C)(C(=O)O)CCC[C@]3(C)C2CC1` (stereo partly drawn), the activity change, negative = growth inhibition is 26.1% [at 9.04 µM].

On to `C/C=C/C=C/C(=O)O`, for which the Potency result was “inactive”.

In the case of `Cc1[nH]c2c(C(=O)NCC3Cc4cccc(-c5cccnc5)c4O3)cccc2c1C` (stereo not drawn), the activity change, negative = growth inhibition was -3.45% [at 9.04 µM]. On to `COc1ccc(CCn2ccc(O)c(Cc3ccc(Cl)cc3Cl)c2=O)cc1OC`, for which the Potency result was “inactive”.

Consider `O=S(=O)(c1ccc2nc(NCc3ccccc3Cl)ccc2c1)N1CCCCC1`, for which the Potency was 10.3 µM (active). Still for that read-out and setting: under `CC1=NN(C(=O)c2ccc(Br)cc2)C(O)(c2ccccc2)C1` (stereo not drawn) stands “inactive”; under `O=C(CNC(=O)c1cccs1)N/N=C/c1cccc(Br)c1`, “inactive”. On the same count and under the same terms, then `COc1ccc(-c2nc3c4ccccc4n(CC(=O)Nc4ccc(C(C)=O)cc4)c(=O)n3n2)cc1`, with “inactive”; and `COC(=O)c1ccc(/C=N/N2C(C)CCCC2C)cc1` (stereo not drawn), with “inactive”. Regarding `N#Cc1ccc(/C=C2\CCn3c2nc2cc(C(=O)O)ccc2c3=O)cc1`, the Potency result was “inactive”. The same measure, in the same setting: under `COc1ccc(-c2cc(C(F)(F)F)nc(SCC(=O)Nc3ccc4c(c3)OCO4)n2)cc1OC` stands “inactive”. As to `Cc1c(C(=O)NCCCc2ccccc2)cccc1[N+](=O)[O-]`, the Potency entry is “inactive”. Still for that read-out and setting: then `Cc1cccc(NC(=O)NC2(C)CCS(=O)(=O)C2)c1` (stereo not drawn), with “inactive”.

Take `C=CCOc1c(Br)cc(/C=N\n2nnnc2N)cc1OC`: the Potency entry was “inactive”.

Regarding `c1ccc(CCn2nnnc2CN2CCN(C3CCCC3)CC2)cc1`, the Potency result is “inactive”. Same read-out and setting: under `COC1=CC(=O)OC(C)(c2ccccc2)C1` (stereo not drawn) stands “inactive”; under `CN(C)S(=O)(=O)c1cccc(NC(=O)COC(=O)C2(c3ccccc3F)CCCC2)c1`, 18.4 µM (active); under `CC1CCCCN1Cc1c(O)ccc2c(=O)c(-c3cccc(Cl)c3)c(C(F)(F)F)oc12` (stereo not drawn), “inactive”. Still for that read-out and setting: then `O=C(COC(=O)c1ccccc1Br)Nc1nnc(-c2ccccc2)o1`, with “inactive”; and `COc1cc(NS(=O)(=O)c2ccc3ccccc3c2)c2ncccc2c1`, with 8.2 µM (active).
